LGR2 antag: Drosophila LGR2 receptor signaling inhibition. HEK293 LGR2, CRE-luciferase, bursicon-stimulated, 4 h. inhibition, % at 9.99 µM. 380,000 tested, 0.35% active. AID 720647;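 active means drop in luminescence signal, shown as inhibition above about 50% in the replicate tests, limit read from the data, passing the limit was not always enough; inconclusive means probably only some replicates passing the limit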;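 further: agonist challenge used bursicon conditioned medium at about half maximal strength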
PGC1a acetyl inh: PGC1a acetylation modulation, inhibitor mode; U2OS PGC1a acetylation, AlphaScreen anti-acetyl-lysine; with virally co-expressed GCN5 acetyltransferase; inhibition, % at 15.6 µM; 350,000 tested, 0.17% active;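 active means every replicate shows inhibition of at least 40%; inconclusive means mean inhibition at least 40% but some replicate below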
EBV LMP1 NFkB: inhibitors of Epstein-Barr LMP1-induced NF-kappaB reporter | LMP1-induced NF-kappaB luciferase reporter cells, luminescence | inhibition, % at 12.5 µM | 350,000 tested, 0.69% active; in the data active means inhibition above about 41%; inconclusive means no clear call, values can overlap the other calls
EWS-Fli inh: inhibitors of EWS/Fli oncoprotein transcriptional activity; AID 651661; inhibition, % at 12.6 µM; 350,000 tested, 0.67% active; A673 NR0B1-luciferase reporter, viability-normalised;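 active means mean inhibition of at least 50% after viability correction, with every replicate also passing that limit; inconclusive means mean reaches 50% but only one of two replicates passes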;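 further: firefly luciferase signal divided by Alamar Blue viability fluorescence both relative to DMSO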
TRPM1 prom inh: MITF TRPM1 promoter inhibition in SK-MEL-5 cells. SK-MEL-5 TRPM1 promoter luciferase, 24 h. inhibition, % at 12.5 µM. 330,000 tested, 0.83% active;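 active means mean inhibition across replicates of 60% or more, whatever share of single replicates reaches that level; inconclusive means some that reach 60%, reason not given; inactive means mean inhibition across replicates below 60%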
PAX8 reporter: PAX8 transcriptional activity inhibition; RMG-I TPO-luciferase reporter, SteadyGlo, 24 h; inhibition, % at 12.6 µM; 360,000 tested, 1.2% active; AID 652154;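 active means mean replicate inhibition at least 60% with every replicate also reaching 60%; inconclusive means only one of the two criteria is met; inactive means mean below 60% and not all replicates reaching 60%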;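 further: luciferase light reporting Pax8 driven TPO promoter activity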
Of the large screens only hits and unclear results are named; the others gave an inactive call. In the library only some 2.2% were active in any assay of this set; here they are far more common.

C[C@@H]1CCCCO[C@H](CN(C)CC2CCCCC2)[C@H](C)CN([C@H](C)CO)C(=O)c2cc(NC(=O)CCCN(C)C)ccc2O1	none (no result: EBV LMP1 NFkB, TRPM1 prom inh)
COCCN(C(=O)COC(=O)/C=C/c1ccc2ccccc2n1)c1c(N)n(Cc2ccccc2)c(=O)[nH]c1=O	PAX8 reporter 64 (no result: PGC1a acetyl inh, EWS-Fli inh)
COc1ccccc1C#Cc1ccc2c(c1)O[C@@H](CN(C)Cc1ccncc1)[C@H](C)CN([C@@H](C)CO)S2(=O)=O	PAX8 reporter 101 (no result: EBV LMP1 NFkB, TRPM1 prom inh)
Cc1ccc(S(=O)(=O)N2CCCC(C(=O)NCc3ccccn3)C2)cc1 (configuration not stated)	none (no result: LGR2 antag, EWS-Fli inh, PAX8 reporter)
CC=Cc1ccc2n(c1=O)C[C@H]1[C@H](CO)[C@@H](C(=O)NCC3CCCCC3)[C@@H]2N1C(C)=O (mixture of isomers)	none (no result: PGC1a acetyl inh, EBV LMP1 NFkB, TRPM1 prom inh)
COCC#Cc1ccc2c(c1)O[C@@H](CN(C)C(=O)C1CCC1)[C@H](C)CN([C@@H](C)CO)S2(=O)=O	none (no result: EBV LMP1 NFkB, TRPM1 prom inh, PAX8 reporter)
O=C(Nc1ccccc1)N1CCCCN2[C@@H](CO)[C@@H](c3ccc(C#Cc4ccccc4)cc3)[C@@H]2C1	PAX8 reporter 107 (no result: EBV LMP1 NFkB, TRPM1 prom inh)
CN(C)c1cccc(F)c1C(=O)NC(=O)Nc1ccc(Cl)cc1	EWS-Fli inh 52.9 (no result: PAX8 reporter)
Cc1noc2ncnc(Sc3ccc(Br)cc3)c12	LGR2 antag 76.0
O=C(/C=C/c1ccncc1)c1ccc2c(c1)OCCO2	LGR2 antag 89
C[C@@H]1CN([C@@H](C)CO)C(=O)c2cc(N(C)C)ccc2O[C@@H](C)CCCCO[C@H]1CN(C)S(=O)(=O)c1ccc(F)cc1	PAX8 reporter 88 (no result: EBV LMP1 NFkB, TRPM1 prom inh)
CCOc1ccc(C(=O)NCC(=O)OCc2c(C)noc2C)cc1	PAX8 reporter 73 (no result: PGC1a acetyl inh)
Cc1cc(/C=C2\C(=N)N3N=C(C(C)C)SC3=NC2=O)c(C)n1Cc1ccccc1	PGC1a acetyl inh 48.5 (no result: LGR2 antag)
CNC[C@H]1OCCCC[C@@H](C)Oc2ccc(NS(=O)(=O)c3cn(C)cn3)cc2C(=O)N([C@@H](C)CO)C[C@H]1C	none (no result: EBV LMP1 NFkB, TRPM1 prom inh)
COCCn1c(C)cc(C2=NNC(=Nc3ccccc3)SC2)c1C	none (no result: LGR2 antag, EWS-Fli inh, PAX8 reporter)
CCCC(=O)Nc1ccc2c(c1)C(=O)N(C)C[C@H](OC)[C@H](C)CN(CC1CCOCC1)[C@H](C)CO2	none (no result: EBV LMP1 NFkB, TRPM1 prom inh, PAX8 reporter)
CCN1CCN(c2ccc(S(=O)(=O)N3CCCCC3)cc2NC(=O)/C=C/c2cccc(OC)c2OC)CC1	TRPM1 prom inh 78 (no result: PGC1a acetyl inh)
O=C(Cn1ncc(Cl)c(Cl)c1=O)N1CCN(S(=O)(=O)c2ccc3ccccc3c2)CC1	PGC1a acetyl inh 77, TRPM1 prom inh 89, PAX8 reporter 97 (no result: EWS-Fli inh)
Cc1ccc(C(=O)/C=C/c2ccccc2[N+](=O)[O-])cc1	none
Cc1ccc(NC(=O)c2ccccc2)cc1	none (no result: LGR2 antag, EWS-Fli inh)
C[C@@H]1CN([C@@H](C)CO)C(=O)c2cc(NC(=O)Nc3ccc(C(F)(F)F)cc3)ccc2O[C@@H](C)CCCCO[C@H]1CN(C)Cc1ccccc1	PAX8 reporter 66.3 (no result: EBV LMP1 NFkB, TRPM1 prom inh)
COC(=O)c1ccccc1S(=O)(=O)NNC(=O)Nc1ccccc1	LGR2 antag 58
CCC(=O)N1C[C@@H](C)[C@@H](OC)CN(C)C(=O)c2cc(NS(=O)(=O)CC)ccc2OC[C@H]1C	none (no result: EBV LMP1 NFkB, TRPM1 prom inh)
O=Cc1cn(-c2ccccc2)nc1-c1ccccc1	none
CCN(C(=O)COC(=O)/C=C/c1nc2ccccc2s1)c1c(N)n(Cc2ccccc2)c(=O)[nH]c1=O	none (no result: PGC1a acetyl inh)
CCOc1ccccc1CNC(=O)C1CCCN(c2nnc(C)c3c(C)n(-c4ccccc4)nc23)C1 (configuration not stated)	EWS-Fli inh 63, TRPM1 prom inh 81, PAX8 reporter 81
C[C@@H]1CN([C@@H](C)CO)C(=O)c2cc(-c3ccccc3)cnc2O[C@@H]1CN(C)Cc1ccc(C(=O)O)cc1	none (no result: EBV LMP1 NFkB, TRPM1 prom inh, PAX8 reporter)
O=C1CCC(C(=O)N2CCC(O)CC2)CN1CCc1ccc(Cl)cc1 (configuration not stated)	none (no result: PGC1a acetyl inh, PAX8 reporter)
C[C@@H]1CN([C@@H](C)CO)C(=O)c2cc(NC(=O)c3ccncc3)ccc2O[C@@H](C)CCCCO[C@@H]1CN(C)S(C)(=O)=O	none (no result: EBV LMP1 NFkB, TRPM1 prom inh)
